According to the supplement of paper PMC6953052:
Values joined by “and” are separate entries in the source; they are usually repeats but may differ in a detail not shown here. Equal entries are not always repeated. Structures can show the parent of a compound that is named as a salt. Whole data set: some 1,700 compounds, median “fraction of GFP-LC3-positive cells (≥5 vesicles/cell)” near 0.43, cut for the highest 2% near 0.81. This excerpt belongs to a sample that is enriched for the highest values.

tested on: CbCln3 Δex7/8/Δex7/8 GFP-LC3 cerebellar neuronal cells; assay: fraction of GFP-LC3-positive cells (≥5 vesicles/cell); higher = more autophagosome accumulation
In short: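 Wild-type or mutant CbCln3 cerebellar cells stably expressing GFP-LC3 were plated at 2 × 10^3 per well in 384-well plates and received ~50 nL of compound in DMSO by pin transfer, in duplicate, for 24 h at 33 °C. Hoechst 33342 and LysoTracker Red were added for the last 30 min, after which cells were fixed in 3.2% PFA and three fields per well were imaged at 10×. CellProfiler counted GFP-LC3 vesicles per cell, and out-of-focus images were excluded. The reported value is the fraction of cells reaching a vesicle-count cutoff of 5 or more, averaged over duplicates.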

Structure (SMILES) | fraction of GFP-LC3-positive cells
C=C(C)[C@H]1O[C@H]2CC[C@@]3(C)[C@@](O)(CC[C@H]4[C@@H]5OC(C)(C)[C@H]6C[C@@H]7C(=C)Cc8c(Cl)cc9[nH]c(c5c9c8[C@@]76O)[C@@]43C)[C@]23O[C@@H]3[C@H]1O | 0.866
CC[C@H]1CN2CCc3cc(OC)c(OC)cc3[C@@H]2C[C@@H]1C[C@H]1NCCc2cc(OC)c(OC)cc21.Cl.Cl [Emetine dihydrochloride] | 0.546
Br.C[C@@H]1NCCc2cc(O)c(O)cc21 [Salsolinol hydrobromide] | 0.504
C/C=C(/C)C(=O)O[C@H]1C(C)=C2[C@H]([C@@H]1OC(=O)CCCCCCC)[C@@](C)(OC(C)=O)C[C@H](OC(=O)CCC)[C@@]1(O)[C@H]2OC(=O)[C@@]1(C)O | 0.847
N=C(N)NOCC[C@H](N)C(=O)O.O.O=S(=O)(O)O [Canavanine sulfate monohydrate (L,+)] | 0.416
CCCC(C)(COC(N)=O)COC(=O)NC(C)C (configuration not stated) [Carisoprodol] | 0.466
C[N+](C)(C)CCCCCCCCCC[N+](C)(C)C.[Br-].[Br-] [Decamethonium bromide] | 0.418
C/C1=C/C(=O)O[C@@H]2C[C@@H](CC[C@H](C)/C=C\CC1)O[C@@](O)([C@@H]1CSC(=O)N1)C2 [Latrunculin B] | 0.84
C[C@@]12N[C@@H](Cc3ccccc31)c1ccccc12.O=C(O)/C=C\C(=O)O [(-)-MK 801 hydrogen maleate] | 0.432
CC(=O)c1c(O)c(C)c(O)c(Cc2c(O)c3c(c(C(=O)/C=C/c4ccccc4)c2O)OC(C)(C)C=C3)c1O | 0.551
CC(=O)c1c(O)c(C)c(O)c(Cc2c(O)c3c(c(C(=O)/C=C/c4ccccc4)c2O)OC(C)(C)C=C3)c1O [Rottlerin] | 0.553
CC(=O)O[C@H]1CC[C@@]2(C)C(=CC[C@@H]3[C@@H]2CC[C@]2(C)C(=O)CC[C@@H]32)C1 [Dehydroisoandosterone 3-acetate] | 0.384
CN1C(CC(O)c2ccccc2)CCCC1CC(O)c1ccccc1.Cl (configuration not stated) [Lobelanidine hydrochloride] | 0.433
COc1cc2c(cc1O)[C@@H]1Cc3ccc(OC)c(O)c3CN1CC2 [Scoulerine] | 0.821
COc1ccc2c(c1O)-c1c(OC)c(OC)cc3c1[C@H](C2)N(C)CC3 [Isocorydine (+)] | 0.379
COc1ccc2c(c1OC)CN1CCc3cc4c(cc3C1C2)OCO4 (configuration not stated) [(d,l)-Tetrahydroberberine] | 0.303
C[C@H]1O[C@@H](OC2CC[C@]3(C=O)[C@H]4CC[C@]5(C)[C@@H](C6=CC(=O)OC6)CC[C@]5(O)[C@@H]4CC[C@]3(O)C2)C[C@H](O)[C@@H]1O (some centres not stated) [Helveticoside] | 0.378
N#CC(C#N)=Cc1ccc(O)cc1 [Tyrphostin-8] | 0.461
CCN1C[C@@]2(COC)C3[C@@H](OC)[C@H]4[C@@H]1[C@@]3(C1C[C@@]3(O)[C@H](OC(=O)c5ccccc5)C1[C@]4(OC(C)=O)[C@@H](O)[C@H]3OC)[C@@H](OC)C[C@H]2O (some centres not stated) [Aconitine] | 0.413
Cc1c2ccncc2c(C)c2c1[nH]c1ccccc12 [Ellipticine] | 0.954
Cc1nccc2c1[nH]c1ccccc12.Cl [Harmane hydrochloride] | 0.55
O=C(CCCN1CCC(n2c(=O)[nH]c3ccccc32)CC1)c1ccc(F)cc1 [Benperidol] | 0.358
COc1cc2c(c(OC)c1OC)-c1ccc(OC)c(=O)cc1[C@@H](NC(C)=O)CC2 [Colchicine] | 0.906
COc1cc2c(c(OC)c1OC)-c1ccc(O)c(=O)cc1[C@@H](N)CC2 [Trimethylcolchicinic acid] | 0.415

Structure (SMILES) | fraction of GFP-LC3-positive cells
COC1=C[C@@H]2C3=C([C@@H]2C1=O)[C@@H](NC(C)=O)CCc1cc(OC)c(OC)c(OC)c13 [Lumicolchicine gamma] | 0.401
CC[C@@H]1/C=C/C=C/C[C@H](C)[C@@H](O)[C@](C)(O)C(=O)[C@H](C)[C@@H](O)[C@H](C)C(=O)[C@H](C)[C@@H](O)[C@H](C)/C=C/C(=O)O[C@H]2[C@@H](C)[C@@H](CC1)O[C@@]1(CC[C@@H](C)[C@@H](C[C@H](C)O)O1)[C@@H]2C [oligomycin A] | 0.578
CC1=C2C[C@H]3[C@@H](CC=C4C[C@@H](O)CC[C@@]43C)[C@@H]2CC[C@]12O[C@@H]1C[C@H](C)CN[C@H]1[C@H]2C [cyclopamine] | 0.448
CCCCC/C=C\C/C=C\C/C=C\C/C=C\CCCC(=O)NCC(=O)O [N-Arachidonoylglycine] | 0.376
CCCCC/C=C\C/C=C\C/C=C\C/C=C\CCCC(=O)NCC(=O)O | 0.263
CCCCC/C=C\C/C=C\C/C=C\C/C=C\CCCC(=O)NCCc1ccc(O)c(O)c1 [Arachidonoyl dopamine] | 0.658
CCCCC/C=C\C/C=C\C/C=C\C/C=C\CCCC(=O)NCc1ccc(O)c(OC)c1 [Arvanil] | 0.848
CC(C)NCC(O)c1ccc(N)c(C#N)c1 (configuration not stated) | 0.462
COc1cc([C@@H]2c3cc4c(cc3[C@H](O)[C@H]3COC(=O)[C@H]23)OCO4)cc(OC)c1OC [Podophyllotoxin] | 0.884
COc1ccc2c(c1OC)C(=O)O[C@@H]2[C@H]1c2cc3c(cc2CCN1C)OCO3.Cl [Hydrastine hydrochloride] | 0.423
Cl.Cl.Fc1ccc(C(OCCN2CCN(CCCc3ccccc3)CC2)c2ccc(F)cc2)cc1 | 0.168
CO/C1=C\C(C)=C\[C@@H](C)[C@@H](O)[C@@H](C)C/C(C)=C/C=C/[C@H](OC)[C@@H]([C@@H](C)[C@@H](O)[C@H](C)[C@@]2(O)C[C@@H](O)[C@H](C)[C@@H](C(C)C)O2)OC1=O [bafilomycin A1] | 0.924
O[C@H]1[C@H]2[C@H](O)CCCN2C[C@H]1O [swainsonine] | 0.371
CN1CCC2=C[C@H](O)[C@H]3OC(=O)c4cc5c(cc4[C@H]3[C@@H]21)OCO5 [Hippeastrine hydrobromide] | 0.407
CN1CCc2cc3c(cc2[C@H]1[C@@H]1OC(=O)c2c1ccc1c2OCO1)OCO3 [Bicuculline (+)] | 0.326
CN1Cc2c(ccc3c2OCO3)[C@@H]2[C@H]1c1cc3c(cc1C[C@@H]2O)OCO3.O [Chelidonine (+)] | 0.93
C[C@@H]1CC([C@H](O)CC2CC(=O)NC(=O)C2)C(=O)[C@@H](C)C1 (some centres not stated) [cycloheximide] | 0.481
C[C@@]1(CO)[C@H](O)CC[C@@]2(C)[C@H]1CC[C@H]1C[C@@H]3C[C@@]12CC[C@]3(O)CO [aphidicolin] | 0.623
CC(=O)OCC(=O)[C@H]1CC[C@H]2[C@@H]3CC[C@H]4C[C@H](O)CC[C@]4(C)[C@H]3C(=O)C[C@]12C [Alfadolone acetate] | 0.441
CCCCc1ccc(C(=O)O)nc1 [Fusaric acid] | 0.408
O=C1C=CC(=O)c2c(O)cccc21 [juglone] | 0.367
N#CC(C#N)=NNc1ccc(OC(F)(F)F)cc1 | 0.936
COc1cc2c(cc1OC)C(C)NCC2.Cl (configuration not stated) | 0.422
Cc1nccc2c1[nH]c1cc(O)ccc12.Cl.O [Harmol hydrochloride monohydrate] | 0.441

Structure (SMILES) | fraction of GFP-LC3-positive cells
OC(c1ccccc1)(c1ccccc1)C1CCNCC1 [Azacyclonol] | 0.306
C/C(O)=C(\C#N)C(=O)Nc1cc(Br)ccc1Br | 0.547 and 0.552
O=C(CCCN1CCC2(CC1)C(=O)NCN2c1ccccc1)c1ccc(F)cc1 [Spiperone] | 0.376
C=C1[C@@H]2CC[C@H]3[C@]4(C)C[C@H](O[C@H]5O[C@H](CO)[C@@H](OS(=O)(=O)[O-])[C@H](OS(=O)(=O)[O-])[C@H]5OC(=O)CC(C)C)C[C@@H](C(=O)O)[C@H]4CC[C@]3(C2)[C@H]1O.[K+].[K+] [Atractyloside potassium salt] | 0.314
O.O.O.O=C1OC2(c3cc(Br)c([O-])cc3Oc3c2cc(Br)c([O-])[c]3[Hg][OH])c2ccccc21.[Na+].[Na+] (configuration not stated) [Merbromin] | 0.954
C[C@@H]1CC[C@@]2(NC1)O[C@H]1C[C@H]3[C@@H]4CC=C5C[C@@H](O)CC[C@]5(C)[C@H]4CC[C@]3(C)[C@H]1[C@@H]2C [Solasodine] | 0.378
CN1C[C@H](CNC(=O)OCc2ccccc2)C[C@@H]2c3cccc4c3c(cn4C)C[C@H]21 [Metergoline] | 0.238
c1ccc(C2CC2)c(OCC2=NCCN2)c1 | 0.404
CCNC(=O)[C@H]1O[C@@H](n2cnc3c(N)ncnc32)C(O)[C@H]1O (some centres not stated) [5'-N-Ethylcarboxamidoadenosine (NECA)] | 0.445
COc1cc2c(cc1O)C[C@H]1c3c(cc(O)c(OC)c3-2)CCN1C [Boldine] | 0.447
Cc1c(C(=O)c2cccc3ccccc23)c2cccc3c2n1[C@H](CN1CCOCC1)CO3 | 0.451 and 0.539
CC1=NCCc2c1[nH]c1cc(O)ccc21.Cl.O.O [Harmalol hydrochloride dihydrate] | 0.479
C[C@H](N)C(=O)N[C@@H](C)C(=O)N[C@@H](Cc1ccccc1)C(=O)CCl | 0.742 and 0.818
CC(=O)C(C)O.CC(Cc1ccccc1)NCCC(c1ccccc1)c1ccccc1 (configuration not stated) [Prenylamine lactate] | 0.266
CC(C)c1c(CN(C)C(C)Cc2ccccc2)n(C)n(-c2ccccc2)c1=O (configuration not stated) [Famprofazone] | 0.405
N#CC(C#N)=Cc1ccc(O)c(O)c1 | 0.348
CC(C)(C)c1cc(C=C(C#N)C#N)cc(C(C)(C)C)c1O [tyrphostin 9] | 0.882
CC(C)(C)c1cc(C=C(C#N)C#N)cc(C(C)(C)C)c1O | 0.718
N#CC(C#N)=Cc1cc(O)c(O)c(O)c1 | 0.46
COc1ccc(CC2c3cc(OC)c(OC)cc3CCN2C)cc1OC (racemic) [Laudanosine (R,S)] | 0.508
c1cncc([C@H]2CCCCN2)c1 [Anabasine] | 0.34
C[N+]1(C)C2CC[C@H]1C[C@@H](OC(=O)C(CO)c1ccccc1)C2.O=[N+]([O-])[O-] (some centres not stated) [Methylatropine nitrate] | 0.451
COc1ccc(CCN2CCC(Nc3nc4ccccc4n3Cc3ccc(F)cc3)CC2)cc1 [Astemizole] | 0.587
CC[N+]1(C)CCCC(OC(=O)C(O)(c2ccccc2)c2ccccc2)C1.[Br-] (configuration not stated) [Pipenzolate bromide] | 0.4
